# ELG1 DNA repair: inhibitors of ELG1-dependent DNA repair in HEK293T cells. HEK293T ELG1-luciferase reporter, luminescence, 16 h; DNA damage induced by 5-fluorouridine. Potency, µM (titrated, usually from 46.1 µM), hits mostly inhibitors. 330,000 compounds, 2.3% hits; also: nearly all actives have a fitted effect of over 55% in size
#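 Overnight (16 hr) co-exposure of 2,000 cells/well to 5-fluorouridine and compound at 37 °C preceded detection. Luciferase was quantified via ONE-Glo luminescence; loss of signal denotes inhibition.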
# KB-3-1 cytotox: KB-3-1 parental cell cytotoxicity | KB-3-1 viability, CellTiter-Glo ATP luminescence, 72 h | AID 1347075 | Potency, µM (doses to about 46.1 µM), actives largely listed as cytotoxic | 400,000 compounds, 1.4% hits; also: nearly all actives have a fitted effect of over 60% in size
#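 Luminescent ATP read-out (CellTiter-Glo) measures survival of drug-naive KB-3-1 cells after 72 h compound exposure at 37 °C. Titration series was screened from lowest to highest concentration, with DMSO vehicle plates as background controls.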
# KB-V1 cytotox: kills drug-selected multidrug resistant KB-V1 cells. 400,000 compounds, 3.4% hits. KB-V1 MDR cells viability, CellTiter-Glo, 72 h. AID 1347076. Potency, µM (series often up to 46.1 µM), hits mostly cytotoxic; also: nearly all actives have a fitted effect of over 60% in size
#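 Drug-selected KB-V1 cells, grown in DMEM lacking phenol red with 10% FBS, receive compound titrations; after three days at 37 degrees C, surviving cell ATP is quantified by CellTiter-Glo luminescence and responses normalized and curve-fitted.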
# MCF10A rereplic: inducers of DNA re-replication in MCF 10A breast cells. AID 624296. MCF 10A DNA re-replication, Hoechst nuclear intensity, 48 h. 350,000 compounds, 2.9% hits. Potency, µM (doses to about 46.1 µM), actives largely listed as activators; also: nearly all actives have a fitted effect of over 50% in size
# SW480 rereplic: induces DNA re-replication in SW480 colon adenocarcinoma cells; SW480 DNA re-replication, Hoechst DNA content imaging, 48 h; Potency, µM (highest dose often 46.1 µM), actives largely listed as activators; 340,000 compounds, 1.8% hits; AID 624297; also: nearly all actives have a fitted effect of over 55% in size
#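 Treated cells incubate 48 hr (37 C, 5% CO2), are stained 40 min with Hoechst, and nuclear fluorescence is enumerated; a rise in nuclei with high DNA signal marks re-replication.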
# Numbers stand for hits; - = inactive; ? = inconclusive; . = no result shown; ! = a repeat was not active; [ ] = remark or other dose. Compounds with a hit are over-represented: about 8.2% of the library has one in this group of screens. Calls follow the shape of the dose curve; as a rule, active = well fitted curve in the direction sought with a large enough effect; inconclusive = small, poorly fitted or top-dose-only effect, or another doubt; inactive = no such curve, though single readings can be large; an effect the other way counts as inactive or inconclusive.
SMILES,ELG1 DNA repair,KB-3-1 cytotox,KB-V1 cytotox,MCF10A rereplic,SW480 rereplic
O=C(Nc1ccc(Cl)cn1)c1cc2c(s1)-c1ccccc1OC2,?,-,-,?,?
Cc1cc(C)cc(NC(=O)CSc2nnc(CNC(=O)c3c(F)cccc3Cl)o2)c1,.,-,-,.,.
Cc1ccc(NC(=O)COc2ccccc2)cc1S(=O)(=O)N1CCCCC1,.,-,?,.,.
Cc1cc(C)c(C#N)c(SCc2ccccc2[N+](=O)[O-])n1,-,-,23µM,-,-
CCOC(=O)Cc1ccc(Nc2nc(NCc3cccs3)nc3ccsc23)cc1,.,-,-,.,.
COC(=O)c1ccccc1NC(=O)Nc1ncccc1C,-,-,-,-,20.6µM
CCOc1cc(/C=N/NC(=O)c2ccccc2OCc2ccc(F)cc2)ccc1O,5.8µM,-,-,-,-
CCc1c(C)sc2c1CCN(Cc1ccccc1F)C2c1ccccc1 (centres undefined),.,18µM,?,.,.
CN(C)c1nc2ccccc2c(N)c1-c1ccccc1,-,-,?,?,-
CCN1CCN(CCC(=O)Nc2ccc(Br)c(C)c2)CC1,-,-,-,?,?
O=C1C2C3c4ccccc4C(Br)(c4ccccc43)C2C(=O)N1c1ccccc1O (centres undefined),-,-,-,-,18µM
O=C(N/N=C/c1ccc2c(c1)OCO2)c1cc(-c2ccccc2)nc2ccccc12,?,?,-,?,-
Oc1cccc(/C=N/Nc2cc(N3CCOCC3)nc(N3CCOCC3)n2)c1,?,-,?,?,5.8µM
COc1ccc(N2CCN(C(CNC(=O)C(=O)NCc3cccnc3)c3ccco3)CC2)cc1 (centres undefined),?,-,?,-,-
COc1ccc(NC(=O)c2ccc(N(C)S(C)(=O)=O)cc2)cc1OC,-,-,?,-,-
Cc1ccc2nc(-c3cccc(NS(C)(=O)=O)c3)cc(-c3ccccc3)c2c1,?,?,18.4µM,?,?
COc1ccc(CC(=O)Nc2cccc(-c3ccc4nncn4n3)c2)cc1OC,7.3µM,?,-,-,-
O=C(NC1CCN(Cc2ccccc2)CC1)c1cc(S(=O)(=O)Nc2ccc(F)cc2)ccc1Cl,-,?,-,-,-
O=C(CCN1CCc2ccccc21)c1ccc2c(c1)OCCO2,?,?,-,-,?
Cc1nc(-c2cccc(NS(=O)(=O)c3ccccc3)c2)cs1,-,-,-,?,-
COc1cc(/C=C2/SC(=O)NC2=O)ccc1OCc1ccccc1,?,-,-,25.9µM,-
COc1cc(OC)c2c(-c3cccc(-c4ccc(NC(C)=O)cc4)c3)cc(=O)oc2c1,?,-,-,?,9.2µM
COc1cc(NC(=O)CSc2nccn2C)cc(OC)c1OC,.,-,-,.,.
O=[N+]([O-])c1cc(C(F)(F)F)ccc1N1CCN(S(=O)(=O)c2ccc3c(c2)CCCC3)CC1,-,?,5.17µM,-,-
CC1(C)CC(=O)C2=C(C1)NC(SCC(=O)Nc1ccccc1)=C(C#N)C2c1ccco1 (centres undefined),?,-,-,16µM,?
SMILES,ELG1 DNA repair,KB-3-1 cytotox,KB-V1 cytotox,MCF10A rereplic,SW480 rereplic
Cc1nn(Cc2ccccc2)c(C)c1C(=O)N1CCN(S(=O)(=O)/C=C/c2ccccc2)CC1,-,-,-,-,-
CCOCCCNC(=O)c1[nH]c2cc(C)ccc2c1Sc1ccc(Cl)cc1,.,-,-,.,.
Cc1cccc(Nc2nnc(SCC(=O)Nc3ccccc3[N+](=O)[O-])s2)c1,-,-,20.6µM,-,-
C=CCc1cccc(/C=N/NC(=O)CCCNc2ccc(C)cc2)c1O,?,?,23µM,?,?
O=[N+]([O-])c1ccc(S(=O)(=O)Nc2nc3ccccc3nc2Nc2ccccc2)cc1,?,-,5.17µM,-,-
O=C(c1cccc(F)c1)N1CCCN(C(=O)c2cccc(F)c2)CC1,-,-,-,-,-
CC(=O)Nc1ccc(/C=C(\C#N)C(=O)NC2CCCCC2C)cc1 (centres undefined),-,-,?,?,-
Nc1ccc2c(c1)C(=NO)c1cc([N+](=O)[O-])ccc1-2,.,-,-,-,10µM
OC(CN(c1ccccc1)c1ccccc1)Cn1cnc2ccccc21 (centres undefined),?,?,18.4µM,-,-
COc1ccc(CCN(C)C(=O)c2ccc(S(=O)(=O)Nc3ccccc3F)cc2)cc1OC,.,-,-,-,-
CCN=C1S/C(=C/c2ccc(-c3ccc(F)cc3)o2)C(=O)N1CC,-,-,-,8.2µM,?
CCN(CC)S(=O)(=O)c1ccc(-c2ccc(S(=O)(=O)N(CC)CC)cc2)cc1,6.5µM,?,?,-,-
Cc1cc(C)n(-c2nc3cc(Cl)c(Cl)cc3nc2Nc2c(C)cccc2C)n1,.,-,-,.,.
CC(C)Oc1ccc(F)cc1-c1cc(C(=O)N2CCc3ccccc3C2)[nH]n1,.,-,-,.,.
Cc1ccc(NC(=O)COC(=O)c2cccc(C)c2[N+](=O)[O-])cc1S(=O)(=O)N1CCCCC1,?,-,-,-,-
O=C(O)c1cc(O)c2c(c1)[C@H]([C@H]1c3cc(C(=O)O)cc(O)c3C(=O)c3c(O[C@@H]4OC(CO)C(O)C(O)C4O)cccc31)c1cccc(O[C@@H]3OC(CO)C(O)C(O)C3O)c1C2=O (some centres undefined),.,.,.,-,-
CCn1c(CSc2nnc(C)n2-c2ccccc2)nc2cc(S(=O)(=O)N(C)C)ccc21,-,-,-,-,-
CCN(CC)C(=O)c1sc2c(c1C)c(=O)n(-c1ccc(Cl)c(Cl)c1)c(=O)n2Cc1ccccc1C#N,.,-,-,.,.
O=C(NC(=S)Nc1ccc(S(=O)(=O)Nc2ncccn2)cc1)c1ccc(Br)cc1,-,-,-,-,18µM
COc1ccc(O)c(C(=O)CC(=O)c2ccccc2C)c1,?,?,?,?,21µM
Cc1ccc(S(=O)(=O)N(C)C)cc1NC(=O)COC(=O)CN1C(=O)c2ccccc2C1=O,-,-,-,-,-
O=S(=O)(Nc1ncnc2scc(-c3ccc(F)cc3)c12)c1cc(F)ccc1F,-,?,18µM,?,?
C/C(=N\O)c1ccc2c3ccccc3n(C)c2c1,?,2.6µM,?,-,-
COc1ccc(NC(=O)c2c(-c3c(Cl)cccc3Cl)noc2C)c(OC)c1,23µM,-,-,-,-
CCOC(=O)CN[C@H]1CCC2C3CC=C4C[C@@H](O)CC[C@]4(C)C3CC[C@@]21C (some centres undefined),-,-,-,-,-
CCOc1cc(/C=N/NC(=O)C(=O)N/N=C/c2ccc(O)c(OCC)c2)ccc1O,-,-,-,?,-
COc1ccc(-c2c(-c3ccc(OCC(=O)NN)cc3O)n[nH]c2C(F)(F)F)cc1,-,-,-,23µM,?
CN1CCN(c2cc(-c3ccccc3)nc3cc(-c4ccc(F)cc4)nn23)CC1,23µM,?,?,?,?
CC(C)(C)c1ccc(OCC(=O)N/N=C/c2cc(Br)ccc2OC(=O)c2ccco2)cc1,?,?,7.3µM,-,-
CCOC(=O)C1=C(N)Oc2cc(O)ccc2C1c1cccnc1 (centres undefined),-,-,-,-[0.0737 µM],-
